About 13,000 (27%) of roughly 48,000 compounds showed an effect of 50% or more. The list shows a part of the results.

The test system of the test is Wolbachia pipientis. Nature of the test: Anti-Wolbachia Cell-Based Screen. Format: functional. The arrangement: scale not given: in the data most compounds retested in dose-response had high values. The settings on record: 5 µM.
Turning to `O=C(NCC1COC2(CCOCC2)O1)c1csc(-c2cccc(Cl)c2)n1` (stereo not given), the “Percent Effect” value worked out at 108.1%.
Next, `Cc1cc(S(=O)(=O)Nc2cccc(OC(F)F)c2)sc1C(=O)O`: -5.292%; `Cc1cccc(C(C)(C)NC(=O)CS(=O)(=O)CC(C)C)c1`: 15.34%; `Cc1sc2c(C3CCNCC3)nc(Nc3cccc(F)c3)n2c1C.Cl`: 83.53%.
The same measure for `Cc1ccsc1C(Cc1ccccc1)NC(=O)CNC(=O)C1CC1` (stereo not given): -6.693%.
Regarding `Cn1ncc2c1NC(=O)CC2c1cc2c(cc1Cl)OCO2` (stereo not given), the “Percent Effect” value is given as -77.33%.
Next, `Cc1ccc(CN2CCC3(CCC3NC(=O)c3ccn(C)c3)CC2)s1.O=C(O)C(F)(F)F` (stereo not given): 90.78%.
With `CCOCC(O)CN1CCN(C(=O)c2ccccc2F)CC1` (stereo not given), the “Percent Effect” value is given as 82.64%.
Next, `Cc1ccc(C(CNCc2nccn2C)N2CCOCC2)s1` (stereo not given): -4.854%.
The same measure for `N#Cc1ccc(F)c(CSCCN2CCOCC2)c1`: -32.26%; for `CNC(=O)c1nc(CN2CCOC(Cc3ccc(F)cc3)C2)no1` (stereo not given): -1.093%.
The same measure for `Cc1occc1C(=O)NCC(=O)N(C)CCCOc1ccc(F)cc1`: -0.7534%.
As to `CCNC(=O)C1CCN(Cn2nc(-c3ccccc3)oc2=O)CC1`, the “Percent Effect” value is listed as 32.26%.
The same measure for `Cc1c(C(=O)N2CCC(C(O)c3ccc(Cl)cc3)CC2)cnn1C` (stereo not given): -1.505%; for `COCC1CC2(CCN(C(=O)c3oc4ccccc4c3C)CC2)CO1` (stereo not given): -1.277%.
Turning to `Cn1cnn(Cc2c(F)cccc2Br)c1=O`, the “Percent Effect” value is listed as 12.84%.
Turning to `Cc1cc(F)ccc1OC1(C(=O)O)CCN(Cc2cccnc2N)CC1`, the “Percent Effect” value is given as -8.297%.
Next, `COc1ccc(C(=O)N2CC[C@](C)(O)[C@H](C)C2)cc1N1CCOCC1`: 0.3479%; `CC1CCN(C(CNC(=O)Cn2cccn2)c2cccs2)CC1` (stereo not given): -3.451%; `CC(NCc1cccc(NC(=O)C2CCCCC2)c1)c1cnn(C)c1` (stereo not given): 104.4%.
Next, `COc1ccc(-n2cnnc2SCCC#N)cn1`: -2.783%; `CCCc1nc(C)c(C(=O)NCCN2CCCCC2)s1`: 125.3%; `Cc1noc([C@@H]2C[C@H]3OCC[C@H]3N(Cc3sccc3C)C2)n1.O=C(O)C(F)(F)F`: 9.269%.
Turning to `COc1ccc2c(c1)CC(NC(=O)NCc1cccs1)CO2` (stereo not given), the “Percent Effect” value is -5.09%.
In the case of `Cc1nc(CN(C)C2CCN(CC(=O)N(C)CCC#N)C2)no1` (stereo not given), the “Percent Effect” value was -8.122%.
Next, `OCc1ccc(CN2CCC(n3cc(-c4ccc(F)cc4)nn3)CC2)o1`: -0.1205%.
Next, `CCN(C(=O)c1ccc2nnc(C3CCN(C)C3)n2c1)C(C)C.O=C(O)C(F)(F)F` (stereo not given): -13.6%; `Cc1csc([C@@H]2C[C@@H]3CCN(C(=O)c4cc(C)on4)C[C@H]3O2)n1`: 1.11%; `CCc1cnc(N)nc1NCCCn1cc(Cl)cn1`: 12.08%.
Next, `CNc1cncc(C2CCCN2C(=O)c2ccc3c(c2)OCCO3)n1` (stereo not given): 121%.
With `O=C(CCc1n[nH]c2c1CCCC2)N1C[C@@H]2CC[C@H](C1)N(CC1CC1)C2`, the “Percent Effect” value is 3.665%.
The same measure for `Cc1cc(NC(=O)CN2CCOC(Cn3cccn3)C2)n(C)n1` (stereo not given): -0.9893%.
Next, `O=C(O)C(F)(F)F.O=C1CCCN1Cc1nnc2n1CCN(Cc1ccco1)CC2`: 95.89%; `N#Cc1ccnc(N2CCN(C(=O)NC3CCS(=O)(=O)C3)CC2)c1` (stereo not given): 5.841%.
The same measure for `CCn1ncnc1C1CC(=O)NCc2nc(N3CCOCC3)sc21` (stereo not given): 112.6%; for `CCn1c(CN2CCCC2)nnc1C1CCN(Cc2ccc(C)o2)CC1`: 10.89%.
On to `O=C1CCCN1CCN1CCCCC1Cn1cncn1` (stereo not given), for which the “Percent Effect” value was 1.495%.
Turning to `Cn1c(Cn2ccnc2)nnc1C1CCN(C(=O)c2ccccn2)CC1`, the “Percent Effect” value worked out at 107.7%.
Next, `CC(C)N1CCCC2(CCN(C(=O)CCCn3ccnc3)C2)C1=O` (stereo not given): -2.08%; `Cc1ccsc1-c1nccn1CCS(=O)(=O)N1CCCC1`: -5.417%; `Cc1cccc(CSc2ncc(Cl)c(C(=O)O)n2)c1`: 112.8%.
Next, `Cc1csc(N2CCN(Cc3ccccn3)CC2)n1`: 105.9%; `COCCN(C)C(=O)c1nc2c(s1)CCCN2C`: 4.068%; `COc1c(CNC2CCN(c3ccccn3)CC2)c(C(C)C)nn1C`: 112.8%.
Next, `CC(=O)N1CC2C[C@]2(NC(=O)c2ccco2)C1` (stereo not given in full): -12.88%.
For `c1coc(-c2nc3c(c(NCc4n[nH]c5c4CCC5)n2)CCNCC3)c1`, the “Percent Effect” value is -11.22%.
The same measure for `CC(=O)N1CCN(Cc2cccs2)CC2(CC(=O)N(C)C2)C1.O=C(O)C(F)(F)F` (stereo not given): 101.6%.
The same measure for `COc1ccc(CN2CCC[C@H]2c2nc(-c3cncnc3N)no2)cc1`: -2.568%.
The same measure for `Cc1csc(C2(NC(=O)NCCN3CCOCC3)CCCC2)n1`: -11.69%.
Regarding `Cc1nc2c(c(N3CCC(O)(CN4CCCC4)CC3)n1)CCN(C)CC2`, the “Percent Effect” value is -16.37%.
